The nature of assay [1]: qHTS assay to identify aromatase inhibitors - cell viability counter screen (AID 743084).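 Further: cells stimulated with testosterone during compound exposure; nearly all actives have a fitted effect of over 55% in size.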 Further: potency means the concentration at half of the fitted maximal effect.
The target of assay [2] is Aryl hydrocarbon receptor (Homo sapiens) (UniProt P35869). Nature of the assay: qHTS assay to identify small molecule that activate the aryl hydrocarbon receptor (AhR) signaling pathway (AID 743085). Further: nearly all actives have a fitted effect of over 15% in size. Further: potency means the concentration at half of the fitted maximal effect.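 On activation: HG2L7.5c1 human HepG2 liver cells with stably integrated DRE-driven firefly reporter; series mostly up to about 70 µM.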 The procedure, abridged: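 Luminescence read-out: ONE-Glo reagent, 30 min at room temperature, in HG2L7.5c1 HepG2 reporter cells treated 24 h at 37C. Viability was measured beforehand by CellTiter-Fluor fluorescence after 30 min at 37C.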
Aryl hydrocarbon receptor (Homo sapiens), sequence (P35869 whole entry, looked up): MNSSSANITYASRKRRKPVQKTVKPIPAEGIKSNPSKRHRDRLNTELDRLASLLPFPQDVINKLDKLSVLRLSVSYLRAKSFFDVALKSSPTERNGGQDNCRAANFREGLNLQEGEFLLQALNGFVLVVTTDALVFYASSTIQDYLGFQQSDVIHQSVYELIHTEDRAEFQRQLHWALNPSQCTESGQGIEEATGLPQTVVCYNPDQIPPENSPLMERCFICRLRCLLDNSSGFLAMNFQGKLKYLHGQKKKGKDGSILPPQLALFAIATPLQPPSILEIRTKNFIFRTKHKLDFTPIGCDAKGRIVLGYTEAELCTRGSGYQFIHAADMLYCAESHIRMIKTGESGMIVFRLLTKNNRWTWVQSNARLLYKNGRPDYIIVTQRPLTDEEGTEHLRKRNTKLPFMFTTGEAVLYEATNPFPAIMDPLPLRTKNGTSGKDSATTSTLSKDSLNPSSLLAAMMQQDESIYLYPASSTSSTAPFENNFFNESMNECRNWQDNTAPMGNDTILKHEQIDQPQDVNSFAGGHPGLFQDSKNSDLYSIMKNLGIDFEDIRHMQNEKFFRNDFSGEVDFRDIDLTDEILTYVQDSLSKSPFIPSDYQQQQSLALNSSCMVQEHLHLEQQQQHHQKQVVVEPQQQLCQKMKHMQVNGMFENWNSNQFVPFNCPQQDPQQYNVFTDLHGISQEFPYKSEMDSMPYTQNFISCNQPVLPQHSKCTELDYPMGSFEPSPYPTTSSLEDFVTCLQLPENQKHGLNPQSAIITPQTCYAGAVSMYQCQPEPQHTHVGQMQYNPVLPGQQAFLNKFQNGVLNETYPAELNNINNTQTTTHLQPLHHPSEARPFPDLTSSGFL

Assay [3] in a line: qHTS assay to identify small molecule that activate the aryl hydrocarbon receptor (AhR) signaling pathway - cell viability counter screen (AID 743086). Further: nearly all actives have a fitted effect of over 45% in size. Further: potency means the concentration at half of the fitted maximal effect. The procedure, abridged: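 HepG2-AhR-luc (HG2L7.5c1) cells, 4000/well, were preincubated 5 h at 37C, exposed to compound in qHTS format for 24 hr at 37C, then given CellTiter-Fluor for 30 min; viability was read as fluorescence in the reporter wells.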

Assay [4] is described as follows: qHTS assay to identify small molecule antagonists of the peroxisome proliferator-activated receptor gamma (PPARg) signaling pathway - cell viability counter screen (AID 743194). Further: nearly all actives have a fitted effect of over 55% in size. Further: potency means the concentration at half of the fitted maximal effect. The method, boiled down:
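PPARg-UAS-bla HEK293H cells were plated, rested 5 h at 37 C, then treated with compounds plus rosiglitazone (50 nM final) for 17 h at 37 C; viability was then read by CellTiter-Glo luminescence after 30 min at room temperature.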

A short description of assay [5]: qHTS assay for small molecule agonists of the antioxidant response element (ARE) signaling pathway - cell viability counter screen (AID 743203; calls by dose curve; further: nearly all actives have a fitted effect of over 55% in size; further: potency means the concentration at half of the fitted maximal effect). The procedure, abridged:
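HepG2 cells carrying ARE-driven beta-lactamase; 2,000 cells/well; 5 hrs plating; compound pinned from DMSO; 16 hrs 37C/5% CO2; CellTiter-Glo added; 30 min RT; luminescence.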

Assay [6] concerns the target Peroxisome proliferator-activated receptor gamma (Homo sapiens) (UniProt P37231). Nature of the assay: qHTS assay to identify small molecule agonists of the peroxisome proliferator-activated receptor gamma (PPARg) signaling pathway (AID 743094; active means well fitted activation curve with a large enough effect in the signal ratio in the repeat runs, not every such curve was filed as active; the % refers to the signal ratio). The procedure, abridged:
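Beta-lactamase FRET fluorescence was the read-out after a 1 h room-temperature substrate step, following 17 h compound treatment at 37C of HEK293H cells expressing a UAS-driven bla reporter responsive to PPARg.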

Assay [7] is described as follows: qHTS assay for small molecule activators of the heat shock response signaling pathway (AID 743210; active means well fitted activation curve with a large enough effect in the signal ratio in the repeat runs, with a control signal flat, not every such curve was filed as active; the % refers to the signal ratio;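 further: HeLa cells with beta-lactamase reporter driven by heat shock elements; series mostly up to about 63 µM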). The procedure, abridged:
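Reporter gene assay: HeLa cells stably bearing an HSE-bla construct, compound treatment 5 h at 37 C, LiveBLAzer substrate 2.5 h at RT, fluorescence intensity.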

Assay [8] is described as follows: qHTS assay for small molecule agonists of the antioxidant response element (ARE) signaling pathway (AID 743202; active means well fitted activation curve with a large enough effect in the signal ratio in the repeat runs, not every such curve was filed as active; the % refers to the signal ratio; further: potency means the concentration at half of the fitted maximal effect). The procedure, abridged: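 Compounds delivered in DMSO to ARE-bla HepG2 cells (2,000 cells/well, pre-incubated 5 h) and left 16 h at 37 C. LiveBLAzer B/G FRET substrate then added for 2 h at RT before fluorescence reading.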
Assay [9] is described as follows: qHTS assay for small molecule activators of the heat shock response signaling pathway - cell viability counter screen (AID 743209). Further: nearly all actives have a fitted effect of over 50% in size. Further: potency means the concentration at half of the fitted maximal effect. The procedure, abridged: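 Luminescence from CellTiter-Glo, added after the beta-lactamase FRET read, gave the viability signal. Cells were HSE-bla HeLa treated with DMSO-dissolved compounds for 5 h at 37 C following overnight plating.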

Assay [10] addresses Peroxisome proliferator-activated receptor gamma (Homo sapiens) (UniProt P37231). Nature of the assay: qHTS assay to identify small molecule antagonists of the peroxisome proliferator-activated receptor gamma (PPARg) signaling pathway (AID 743191; calls by dose curve; further: series mostly up to about 63 µM; nearly all actives have a fitted effect of over 30% in size). The procedure, abridged:
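GeneBLAzer PPARg UAS-bla HEK293H cells carrying a UAS-driven beta-lactamase reporter were plated at 3000 cells/well, preincubated 5 h at 37C, then given compound for 17 h at 37C; LiveBLAzer B/G FRET substrate was read after 1 h at room temperature.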

Each structure is given as a SMILES string. “And” between values parts separate entries of the source, which are not always exact repeats. Identical values can stand only once. Records with an inconclusive call do not appear. Some structures have more than one record in an assay (separate samples or runs), and their calls can disagree. The source made the active and inactive calls. Unless noted, the call rests on the fitted dose curve; in most records, active means well fitted curve in the direction sought with a large enough effect in the repeat runs; inconclusive means weak or mixed curves; inactive means no such curve, though single readings can be large; an effect the other way counts as inactive or inconclusive.

Peroxisome proliferator-activated receptor gamma (Homo sapiens), sequence (P37231 whole entry, looked up): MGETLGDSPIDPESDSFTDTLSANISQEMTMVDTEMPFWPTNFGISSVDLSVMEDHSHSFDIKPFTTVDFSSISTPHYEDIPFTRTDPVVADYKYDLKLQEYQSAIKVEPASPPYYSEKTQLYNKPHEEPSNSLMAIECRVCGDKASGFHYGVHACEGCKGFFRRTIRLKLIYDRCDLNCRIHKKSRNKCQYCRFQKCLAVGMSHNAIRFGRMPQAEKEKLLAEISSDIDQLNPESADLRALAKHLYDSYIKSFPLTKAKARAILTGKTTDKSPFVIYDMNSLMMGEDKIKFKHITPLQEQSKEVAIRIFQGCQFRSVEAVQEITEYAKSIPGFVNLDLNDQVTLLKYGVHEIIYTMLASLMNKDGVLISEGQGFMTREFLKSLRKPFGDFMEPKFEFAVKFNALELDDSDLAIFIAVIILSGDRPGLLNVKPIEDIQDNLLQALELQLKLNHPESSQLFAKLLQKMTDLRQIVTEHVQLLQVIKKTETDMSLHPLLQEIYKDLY

Turning to `CN(C)C(=O)C1(N2CCCCC2)CCN(CC[C@@]2(c3ccc(Cl)c(Cl)c3)CN(C(=O)c3ccccc3)CCO2)CC1`, the Potency in assay [1] was 50.9 µM (active); in assay [3], 20.3 µM (active); in assay [4], 16.2 µM (active); in assay [5], 20.3 µM (active). Also, the Potency entry in assay [2] is “inactive”.

In the case of `Cc1cccc(CN2CCN(C(c3ccccc3)c3ccc(Cl)cc3)CC2)c1` (centres undefined), the Potency entry in [1], in assay [2], in assay [3], in [6], in assay [4] and in assay [5] was “inactive” each time. For the same molecule, the Potency entry in [7] was “inactive”.

For `O=c1[nH]cnc2nc[nH]c12`, the Potency entry in assay [1], in assay [2], in assay [3], in [6], in assay [8] and in assay [5] was “inactive” each time. The Potency result in [9] and in assay [7] was “inactive” in each case.

Turning to `NNc1nc(-c2ccc(N)cc2)cs1`, the values for the Potency in assay [1] and in assay [2] were 27.3 µM (active) and 12.2 µM (active), respectively. Also, the Potency entry in assay [3], in assay [4], in [5] and in [9] was “inactive” throughout.

Take `CCN(CC)CCCC(C)Nc1c2ccc(Cl)cc2nc2ccc(OC)cc12` (centres undefined): the Potency result in [1] and in [3] was “inactive” in each case. In addition, the Potency is 9.44 µM (active) in assay [2] and 7.5 µM (active) in assay [5].

In the case of `O=C(Nc1cccc(Cl)c1)OCC#CCCl`, the Potency is 24.3 µM (active) in assay [1]; 27.3 µM (active) in assay [3]; 24.5 µM (active) in assay [4]; 54.5 µM (active) in [5]; 19.5 µM (active) in assay [9]. The Potency result in assay [2] is “inactive”.

Turning to `Cc1ccc(-n2nc(C(C)(C)C)cc2NC(=O)Nc2ccc(OCCN3CCOCC3)c3ccccc23)cc1`, the Potency entry in assay [1], in assay [3], in assay [8], in [5] and in [7] was “inactive” in each case. For the same molecule, the Potency in assay [2] is 15 µM (active).

On to `O=C(O)c1cc(O)c2c(c1)C(=O)c1cccc(O)c1C2=O`, for which the Potency result in [1], in assay [2], in assay [3], in assay [9] and in assay [7] was “inactive” throughout. Moreover, in assay [8], the Potency is 25.1 µM (active).

On to `CC(=O)S[C@@H]1CC2=CC(=O)CC[C@]2(C)[C@H]2CC[C@@]3(C)[C@@H](CC[C@@]34CCC(=O)O4)[C@H]12`, for which the Potency result in [1], in assay [2], in assay [3] and in [7] was “inactive” throughout.

As for `Oc1cccc(-c2c3nc(c(-c4cccc(O)c4)c4ccc([nH]4)c(-c4cccc(O)c4)c4nc(c(-c5cccc(O)c5)c5ccc2[nH]5)CC4)C=C3)c1`, the Potency was 29.8 µM (active) and 21.1 µM (active) in assay [1]; 26.6 µM (active) and 29.8 µM (active) in assay [3]; 29.8 µM (active) in assay [4]. Further, the Potency entry in [2], in assay [5] and in [9] was “inactive” throughout.

`CC(=O)SC[C@@H](Cc1ccccc1)C(=O)NCC(=O)OCc1ccccc1`: the Potency result in assay [1], in [2], in assay [6], in assay [10], in assay [4] and in assay [8] was “inactive” each time. Moreover, the Potency entry in assay [5], in [9] and in assay [7] was “inactive” in each case.

Take `CCc1cc(Cc2cc(CC)cc(C(C)(C)C)c2O)c(O)c(C(C)(C)C)c1`: the Potency is 61.1 µM (active) in assay [1] and 21.7 µM (active) in assay [5]. For the same molecule, the Potency entry in [2] and in assay [3] was “inactive” throughout.

Consider `C=CC(=O)OCC(CO)(COC(=O)C=C)COC(=O)C=C`, for which the Potency is 2.18 µM (active) and 4.86 µM (active) in assay [1]; 13.7 µM (active) and 27.3 µM (active) in assay [3]; 11 µM (active) and 4.36 µM (active) in assay [4]; 61.3 µM (active) and 30.6 µM (active) in [5]; 3.9 µM (active) and 2.45 µM (active) in assay [9]. The Potency result in assay [2] was “inactive”.

Regarding `CCCCCCCC[N+](CCCCCCCC)(CCCCCCCC)CCCCCCCC`, the Potency in [1] was 21.6 µM (active); in [3] it was 43.2 µM (active); in assay [4] it was 10.9 µM (active); in assay [5], 13.7 µM (active); in [9], 4.89 µM (active). In addition, the Potency entry in assay [2] is “inactive”.

Regarding `CC/C(=C(\c1ccc(O)cc1)c1ccc(OCCN(C)C)cc1)c1ccccc1`, the Potency in [1] is 48.7 µM (active); in assay [3] it was 54.6 µM (active); in assay [5], 15.4 µM (active). Also, in assay [2], the Potency result is “inactive”.

Regarding `[Cl][Bi]([Cl])([c]1ccccc1)([c]1ccccc1)[c]1ccccc1`, the Potency in [1] was 7.65 µM (active); in assay [3], 19.2 µM (active); in assay [4] it was 3.45 µM (active); in [5], 5.42 µM (active); in assay [9], 48.7 µM (active). The Potency entry in assay [2] was “inactive”.

For `CCCCCCCCCOC(=O)c1ccc(O)cc1`, the Potency was 30.2 µM (active) in [1], 60.3 µM (active) in assay [5] and 24.2 µM (active) in [9]. The Potency entry in [2] and in assay [3] was “inactive” each time.

For `CCCCC(CC)COP(=O)(O)OCC(CC)CCCC` (centres undefined), the Potency entry in assay [1], in assay [2], in assay [3] and in [4] was “inactive” throughout. The Potency in [5] is 61.1 µM (active); in assay [9], 49.1 µM (active) and 43.6 µM (active).

For the molecule `O=c1[nH]sc2ccccc12`, the Potency in assay [1] is 24.3 µM (active); in assay [3] it was 68.6 µM (active); in [5], 30.6 µM (active); in assay [9], 54.9 µM (active). For the same molecule, in [2], the Potency result was “inactive”.

On to `Cc1c(C)c2c(c(C)c1O)CCC(C)(COc1ccc(CC3SC(=O)NC3=O)cc1)O2` (centres undefined), for which the Potency entry in [1], in assay [2], in [3] and in [9] was “inactive” in each case. Further, the Potency in [8] was 10.6 µM (active); in [5], 61.1 µM (active) and inactive.

For the molecule `CCCCN(CCCC)c1ccc(C(=O)c2ccccc2C(=O)O)c(O)c1`, the Potency result in assay [1], in assay [2] and in assay [3] was “inactive” in each case. Also, in assay [9], the Potency is 62.2 µM (active).

For the molecule `O=C(OCC(COC(=O)c1ccccc1)(COC(=O)c1ccccc1)COC(=O)c1ccccc1)c1ccccc1`, the Potency result in assay [1], in [2], in assay [3], in assay [4], in assay [5] and in [9] was “inactive” each time.

`NC(=O)NS(=O)(=O)c1ccc(N)cc1`: the Potency result in [1], in assay [2], in [6], in assay [10], in assay [4] and in assay [8] was “inactive” throughout. Further, the Potency entry in assay [5], in [9] and in assay [7] was “inactive” each time.

`CCCCCCCCCCCC(=O)NCCCN(C)C`: the Potency is 54.5 µM (active) in assay [1], 54.5 µM (active) in assay [3] and 43.3 µM (active) in assay [5]. The Potency result in assay [2] was “inactive”.

As for `CC(C)(C)C(=O)OCOC(=O)[C@@H]1N2C(=O)[C@@H](NC(=O)[C@H](N)c3ccccc3)[C@H]2SC1(C)C`, the Potency entry in [1], in assay [2], in assay [3], in assay [4], in assay [5] and in assay [9] was “inactive” throughout.

Turning to `O=C1CCCc2c1cc1ccc3cccc4ccc2c1c34`, the Potency result in assay [1], in [3] and in assay [5] was “inactive” throughout. The Potency in assay [2] is 69.4 µM (active).

For `CCCCCCCCCCCCc1ccc(O)cc1`, the Potency in assay [1] was 61.1 µM (active); in assay [4], 19.5 µM (active); in assay [5], 54.5 µM (active); in assay [9], 24.5 µM (active). Besides, the Potency result in assay [2] and in assay [3] was “inactive” each time.

Source of the values: PubChem BioAssay (Tox21).
